TDP1 cell CPT = DT40-hTDP1 cell growth loss with CPT. AID 686979. chicken DT40 Tdp1-/-;hTDP1 cells + 20 nM CPT, ATP luminescence, 48 h. 12% of 420,000 active. Potency, µM (doses to about 46.2 µM), inactives show at the highest dose activity change, negative = growth inhibition, actives largely listed as inhibitors; further: potency means the concentration at half of the fitted maximal effect; on the % scale 0 is the no-effect control and ±100 the full control effect; nearly all actives have a fitted effect of over 55% in size
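Chicken DT40 Tdp1-/- cells stably complemented with human TDP1 were seeded at 400 cells/well in medium containing 20 nM camptothecin, exposed to pin-transferred compounds, and grown at 37 °C for at least 48 hr. Viability was read as ATP luminescence.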
IL1B secr inh = inflammasome signaling inhibition, IL-1 beta readout; THP-1 LPS/ATP IL-1B secretion, AlphaLISA, 16 h; stronger effect = lower value; 4.7% of 360,000 active; activity change, % at 57.5 µM; AID 743279; in the data active means activity change below about -50%; inconclusive means mostly about -30% to -49%; further: on the % scale 0 is the no-effect control and ±100 the full control effect
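Secreted IL-1B measured by AlphaLISA bead assay after 16 h compound exposure of THP-1 cells; compounds (final up to 57.5 uM) added 1 h before LPS (250 ng/mL) and ATP (1.25 mM) stimulation; lower signal means less secretion.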
TDP1 cell noCPT = qHTS for Inhibitors of human tyrosyl-DNA phosphodiesterase 1 (TDP1): qHTS in cells in absence of CPT. DT40 Tdp1-/- hTDP1 cells, no CPT, ATP luminescence, 48 h. Potency, µM (highest dose often 46.2 µM), inactives show at the top dose activity change, negative = growth inhibition, hits mostly inhibitors. 15% of 420,000 active; further: potency means the concentration at half of the fitted maximal effect; on the % scale 0 is the no-effect control and ±100 the full control effect; nearly all actives have a fitted effect of over 55% in size
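Luminescent ATP content (CellTiter-Glo) served as the growth readout. Knockout chicken DT40 cells expressing human TDP1 were exposed to compounds without camptothecin for a minimum 48 hr at 37 °C.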
MCF10A rereplic = induces DNA re-replication in MCF 10a normal breast cells; MCF 10A DNA re-replication, Hoechst nuclear intensity, 48 h; Potency, µM (doses to about 46.1 µM), for inactives: at the highest dose activity, positive = re-replication, usual class: activators; 2.9% of 350,000 active; further: potency means the concentration at half of the fitted maximal effect; % of control where 0% means no effect; nearly all actives have a fitted effect of over 50% in size
BCR signal inh = blocks chronic active B-cell receptor signaling | ABC-DLBCL IkBa-CBG/CBR reporter, luminescence ratio, 4 h | Potency, µM (titrated, usually from 46.1 µM), for inactives: top-dose activity change, negative = inhibition, hits mostly inhibitors | 0.05% of 340,000 active; active means well fitted inhibition curve with a large enough effect in the signal ratio, with a control signal flat, not every such curve was filed as active; inconclusive means small, poorly fitted or top-dose-only effect, or effect the other way, or a change in a side signal; the % refers to the signal ratio;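 further: potency means the concentration at half of the fitted maximal effect; plate controls were basal doxycycline-induced cells for no effect and cells given 10 µM MG132 for full effect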
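Doxycycline induced both beetle luciferases in TMD8 lymphoma cells; IKK-driven degradation limits the IkappaBalpha-fused green signal, while red luminescence normalises for cell number and nonspecific effects. Compounds tested up to 46 uM, 4 hrs.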
SW480 rereplic = inducers of DNA re-replication in SW480 colon cancer cells. SW480 DNA re-replication, Hoechst DNA content imaging, 48 h. Potency, µM (highest dose often 46.1 µM), for the others: at the top dose re-replication activation, usual class: activators. 1.8% of 340,000 active; further: potency means the concentration at half of the fitted maximal effect; % of control where 0% means no effect; nearly all actives have a fitted effect of over 55% in size
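Readout is total intensity of Hoechst-stained nuclei, excited at 405 nm and collected at 500-530 nm. Compound treatment lasted 48 hr at 37 C in 5% CO2 before staining.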
Active calls of the source: *; u = inconclusive; x = no result shown; ! = not active in a repeat; [ ] = dose if it differs, or a comment. This is a sample that favours compounds with a hit; in the whole collection about 19% have one here. Unless noted, the call rests on the fitted dose curve; in most records, active means well fitted curve in the direction sought with a large enough effect; inconclusive means small, poorly fitted or top-dose-only effect, or another doubt; inactive means no such curve, though single readings can be large; an effect the other way counts as inactive or inconclusive.

SMILES	TDP1 cell CPT	IL1B secr inh	TDP1 cell noCPT	MCF10A rereplic	BCR signal inh	SW480 rereplic
Cc1ccc2c(Cl)cc(Cl)c(O)c2n1	2.9µM*!	-94*	3.3µM*!	21µM*	x	10µM*
NC(=O)[C@@H]1CCCN1C(=O)[C@H](Cc1ccccc1)NC(=O)[C@@H]1CCCN1C(=O)[C@@H](N)Cc1ccc(O)cc1	-4%[4.12 µM]	x	14%[4.12 µM]	x	x	x
COc1ccccc1N1CCN(C(=O)CCCn2c(=S)[nH]c3ccccc3c2=O)CC1	8.2µM*	-7	5.2µM*	x	x	x
O=C(NCCc1ccc(F)cc1)C(=O)NCC(c1cccs1)S(=O)(=O)c1ccc(Cl)cc1 (configuration not stated)	15µM*	x	12µM*	x	u	x
CCc1ccc(CN2CCN(C(=O)Cc3ccccc3)CC2)cc1	u	-1	u	u	-8%	2%
COC1C(O)C(OC2CC[C@]3(C=O)C4C(OC(C)=O)C[C@@]5(C)C(C6=CC(=O)OC6)CC[C@]5(O)C4CC[C@]3(O)C2)OC(C)C1OC(C)=O (some centres not stated)	9%	x	1%	x	x	x
CCOc1ccc(CCNC(=O)c2cnc3sc(N4CCCC4)nn3c2=O)cc1	6.5µM*	x	2.3µM*	x	x	x
O=[N+]([O-])c1ccc(S(=O)(=O)NCC(c2ccco2)N2CCc3ccccc3C2)cc1 (configuration not stated)	-21%	-3	u	11%	-10%	-2%
CCCC/C(C)=C/[C@@H](NP(=O)(c1ccccc1)c1ccccc1)c1ccccc1	u	-23	16µM*	u	u	u
CNC(=O)c1cccn(Cc2cccc(C(F)(F)F)c2)c1=O	-8%	93	u	4%	u	u
CCOc1ccc2nc(NC(=O)c3cccn(Cc4ccc(C)cc4)c3=O)sc2c1	-9%	x	-11%	x	2%	x
C=CCn1c(O)c(C(CC)=NCc2cc(OC)cc(OC)c2)c(=O)[nH]c1=O	7.3µM*	76	7.3µM*	u	-17%	2%
CN1CCN(c2nc(N)c(Br)c(Cl)n2)CC1	-18%	u	-10%	1%	u	-13%
O=C1NCCCCC1(Cl)Cl	-4%	19	5%	0%	x	-2%
Cc1ccsc1/C=C1\C(=O)NC(=S)N(C)C1=O	5.8µM*	-94*	3.3µM*	30%	u	u
C=CCn1c(O)c(C(CC)=NCCCO)c(=O)[nH]c1=O	-6%	9	8.2µM*	16%	7%	-9%
N[C@@H](Cc1ccc(Oc2cc(I)c(O)c(I)c2)c(I)c1)C(=O)O	14%	x	-5%	x	x	x
COc1c2c(cc3c1OCO3)CC[N+](C)=C2	-26%[9.04 µM]	5	-12%[9.04 µM]	-1%	0%	-5%
CC(C(=O)O)N(C(=O)c1ccccc1)c1ccc(F)c(Cl)c1 (configuration not stated)	15%	37	-10%	11%	1%	u
COc1ccc(C(=O)CN2CCCCC2)cc1	-10%	2	-1%	-2%	6%	2%
COc1cccc(-c2nc3c(C#N)c[nH]n3c2NC2CCCCC2)c1OC	u	x	21µM*	x	x	x
CCCCN1CC(COCc2ccccc2)Oc2cccc(Oc3ccc(C(C)C)cc3)c2S1(=O)=O (configuration not stated)	10µM*	27	5.2µM*	11%	x	-37%
Cc1ccccc1-n1nc(C)c2c1NC(=O)CSC2c1ccc(N(C)C)cc1 (configuration not stated)	u	x	18µM*	x	x	x
Cc1c(CCN)ccc2c1[nH]c1ccccc12	u	0	29µM*	8%	12%	0%
COc1ccccc1N1CCN(C(=O)CCC(=O)Nc2nnc(CC(C)C)s2)CC1	u	25	-18%	0%	1%	-3%
SMILES	TDP1 cell CPT	IL1B secr inh	TDP1 cell noCPT	MCF10A rereplic	BCR signal inh	SW480 rereplic
CC1CCCC(=O)CCC/C=C/c2cc(O)cc(O)c2C(=O)O1 (configuration not stated)	3%	x	-15%	x	x	x
C[C@]12CC[C@H](O)C[C@H]1CC[C@@H]1[C@@H]2C[C@@H](O)[C@]2(C)[C@@H](C3=CC(=O)OC3)CC[C@]12O	-13%	-66*	u	u	u	u
CC(c1nc2ccccc2c(=O)[nH]1)N(C)CCOc1ccc(Cl)cc1 (configuration not stated)	21µM*	5	18µM*	13%	u	-2%
Cc1ccc2c(c1)C1C[N+](C)(CC(=O)Nc3ccccc3Cl)CCC1N2C(=O)c1ccccc1Cl (configuration not stated)	-7%	u	-5%	11%	u	-15%
CC(=NCCC1=CCCCC1)c1c(O)n(C)c(=O)n(C)c1=O	10µM*	27	23µM*	10%	3%	-2%
COc1ccc(-c2c3c(=O)n(C)c(=O)n(C)c3c3n2-c2ccccc2NC3c2ccccc2OC)cc1 (configuration not stated)	10µM*	x	15µM*	x	x	x
Cc1ccc2c(c1)C1CN(C)CCC1N2C(=O)COc1ccc(N(C)S(=O)(=O)c2cccs2)cc1 (configuration not stated)	-28%	-11	u	2%	u	u
CCOC(=O)[C@]12Cc3cc(N(C)C)ccc3[C@H]1N(Cc1ccccc1)C(=O)c1ccccc12	13µM*	-8	6.5µM*	15%	x	-1%
N[C@@H](Cc1cc(Br)c(O)c(Br)c1)C(=O)O	x	x	x	18µM*	8%	-13%
Nc1ccc2nc3c(c(Cl)c2c1)CCCC3	-8%	37	u	16µM*	8%	u
COc1ccc(CC(C)NC2CCCCCC2)cc1 (configuration not stated)	u	-1	u	-8%	u	-2%
COc1cc2[nH]c(C(=O)N3CCC4(CC3)OCCO4)cc2c(OC)c1OC	-5%	0	26%	-1%	-7%	-1%
C[C@H](CO)N1C[C@H](C)[C@@H](CN(C)S(=O)(=O)c2cccs2)Oc2ccc(NC(=O)Nc3ccc(C(F)(F)F)cc3)cc2C1=O	16µM*	-2	18µM*	-33%	0%	7%[9.22 µM]
